# Source: PubChem BioAssay (NCI)
# This is part of a sample that, as a whole, favours compounds with a hit. Of some 83,000 tested, about 20% had one in any assay.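 A percent growth of 40 corresponds to 60% growth inhibition; 0 means no net growth; -100 means all cells died. Active threshold: below 10.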 Values without a mark were called inactive. Activity calls are given as the source filed them.
# Columns and labels:
# Test in all cases: NCI-60 one-dose screen, 48 h (100 = growth as untreated, 0 = no growth, -100 = all killed)
# Conditions in all cases: 10 µM unless noted
# [1] = tested on: DU-145 prostate
# [2] = tested on: K-562 leukemia
# [3] = tested on: MALME-3M melanoma
# [4] = tested on: MDA-MB-231 breast
# [5] = tested on: RXF 393 renal
# [6] = tested on: SF-268 CNS
# [7] = tested on: SF-295 CNS
# [8] = tested on: SF-539 CNS
# [9] = tested on: UACC-257 melanoma
# [10] = tested on: M14 melanoma
SMILES,growth [1],growth [2],growth [3],growth [4],growth [5],growth [6],growth [7],growth [8],growth [9],growth [10]
CCOC(=O)NC1=NCC(C)(C)S1,107%,88.4%,103%,101%,111%,97.8%,98.7%,110%,103%,
CC(=O)c1cc(Nc2cc(C)nc(N)n2)cc(C(C)=O)c1,91.3%,81.3%,45.3%,106%,108%,99.8%,114%,91.2%,103%,
COCC(=O)NNc1[nH]c(-c2ccc(OC)cc2)cc1C#N,111%,96.9%,112%,102%,114%,119%,96%,96.2%,109%,
FC(F)(F)c1cccc(-c2[nH]ncc2-c2nnnn2-c2ccccc2)c1,76.1%,11.8%,61.6%,41%,-20.4% (active),66.4%,56.7%,63.9%,48.4%,
O=C(O)/C(Br)=C/c1c[nH]c2ccc(Br)cc12,115%,68%,106%,102%,109%,124%,102%,112%,117%,
CCCCCCN(CCCCCC)CCC(=O)Nc1ccc(S(=O)(=O)c2ccc(NC(=O)CCN(CCCCCC)CCCCCC)cc2)cc1,95.4%,7.37% (active),96%,61%,83.3%,80.1%,100%,94.7%,99.8%,
CC(=O)Nc1ccc(C(=O)/C=C/c2ccc(N(C)C)cc2)cc1,98.2%,98.2%,88.9%,104%,99.1%,93.7%,99%,106%,95.5%,
OCC(O)C(O)CC1SCCS1 (stereo not given),108%,83%,101%,114%,102%,99.4%,104%,103%,105%,97.9%
O=C(Nc1ccc(-n2cc(-c3ccncc3)c(-c3ccc(Cl)c(O)c3)n2)cc1)c1cc(Cl)cc(Cl)c1,72.8%,13.9%,24.7%,24.2%,-69% (active),74.5%,-61.6% (active),26%,54.7%,
CC(=O)N1N=C(c2ccc(Cl)cc2)CC1c1cn(-c2ccccc2)nc1-c1ccc([N+](=O)[O-])cc1 (stereo not given),116%,118%,92%,104%,135%,102%,104%,93.6%,106%,
COc1cc(NC(C)CCCN)c2nc(C)ccc2c1OC (stereo not given),87.2%,78.9%,69.9%,75.6%,186%,109%,118%,93.6%,124%,
COc1cccc(NC(=O)NCCNc2nccc(-c3c(-c4ccc(F)cc4)nc4sccn34)n2)c1,76.9%,71.4%,140%,79.4%,88.5%,84.2%,103%,102%,119%,92.6%
COc1ccc(C2C3(C#N)C(N)=NC(=C(C#N)C#N)C23C#N)cc1OC (stereo not given),102%,97.1%,112%,93.2%,96.8%,121%,108%,94.2%,102%,
CCN(CCO)CCNc1ccc(C)c2sc3cc(OC)ccc3c(=O)c12,72.2%,20.1%,103%,64.2%,71.4%,70.1%,73.7%,77.2%,103%,
O=C(CBr)OCc1ccc([N+](=O)[O-])o1,108%,111%,107%,101%,94.8%,88.6%,96.5%,103%,88.5%,
CCOC(=O)CSSCC(=O)OCC,106%,101%,112%,107%,128%,104%,100%,95.9%,94.1%,
Cc1nn(-c2ccccc2)c(N)c1N=C1NC(=O)/C(=C/c2ccc(Cl)cc2)S1,86.9%,73.2%,87.4%,105%,109%,83.7%,86.5%,81%,105%,
CCOC(=O)C1C(=O)C(=O)N(C(C)C)C1C(=O)OCC (stereo not given),113%,108%,92.4%,103%,105%,99.3%,98.2%,99.8%,86.7%,111%
O=C1Nc2ccccc2/C1=C/c1cn(CC(O)Cn2cc(/C=C3\C(=O)Nc4ccccc43)c3ccccc32)c2ccccc12 (stereo not given),-90.5% (active),-16.7% (active),-76.1% (active),-79.9% (active),-90.8% (active),-62% (active),-84.7% (active),-77.7% (active),-50.9% (active),-81.4% (active)
CC([C@H]1CCC2C3CCC4C[C@@H](N)CC[C@]4(C)C3CC[C@@]21C)N(C)C (stereo not given in full),88.7%,21.2%,5.88% (active),58%,24.3%,37.1%,76.6%,13.1%,-7.66% (active),-6.67% (active)
Cc1cc2c(-c3nc4ccccc4[nH]3)c(O)c(O)cc2c(O)c1-c1c(C)cc2c(-c3nc4ccccc4[nH]3)c(O)c(O)cc2c1O,16.6%,6.02% (active),-6.72% (active),23.3%,-8.07% (active),6.93% (active),-17.5% (active),-24.5% (active),-3.19% (active),-3.53% (active)
C=CCNC(=S)NNc1ccc([N+](=O)[O-])cn1,104%,94.3%,79.6%,89.7%,104%,97.7%,96.9%,104%,97.9%,96%
COc1ccc(C2CC(=O)c3c(O)cc(OC4OC(COC5OC(C)C(O)C(O)C5O)C(O)C(O)C4O)cc3O2)cc1O (stereo not given),136%,167%,96.1%,111%,111%,112%,87.8%,98.7%,95.5%,98.7%
CCCCCSc1ccc2nc(NC(=O)OCCC)sc2c1,43.2%,19%,62.5%,43.3%,28.8%,55.2%,19.9%,-24.7% (active),63.1%,23.1%
Cc1nc2ccccc2c(=O)n1-c1cccc(OCc2cn(-c3cccc(O)c3)nn2)c1,100%,88.2%,104%,78.3%,105%,88.4%,93.8%,100%,94.9%,94.4%
CSC1=Nc2c(c(C)c(-c3ccccc3)n2CCCCl)C2=NC(=O)CN12,94.8%,19.3%,82.8%,65.2%,94.7%,77%,43.3%,61.7%,83.8%,30.8%
O=C(CN1C(=O)NC(c2ccccc2)(c2ccccc2)C1=O)c1ccc(N2CCCC2)cc1,107%,29.5%,72.1%,113%,81%,97.8%,72.1%,100%,85.8%,52.9%
COc1cc2ncnc(-n3ncc4cc(NC(=O)Nc5ccc(Cl)c(Cl)c5)ccc43)c2cc1OC,1.5% (active),10.7%,-44.3% (active),-74.3% (active),-86.7% (active),-34.8% (active),-66.8% (active),-70.6% (active),-10.3% (active),-41% (active)
CC(O)CN(CCO)CCN(CCO)CC(C)O (stereo not given),106%,107%,106%,115%,93%,107%,94.2%,94.8%,108%,106%
